Results reported in the supplement of paper PMC10338343.
± gives the standard deviation.

Each sequence was assayed on EfPiwi piRISC loaded with piRNA #1 (26 nt) (assay: pre-steady-state target cleavage rate (min^-1); auxiliary factor: 500 nM Ephydatia muelleri Gtsf1; guide: piRNA #1 5'p-UGAGGUAGUAGGUUGUAUAGUAUCCA; MIWI and MILI are mouse PIWI proteins and EfPiwi is from a freshwater sponge; tags in brackets are library labels; higher = faster piRNA-guided slicing of the target).
Procedure: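 Cleave-'n-Seq: a library of target RNAs (target site in constant flanks) at […] was incubated with 1 nM active freshwater sponge Ephydatia fluviatilis Piwi piRISC (synthetic 5'-monophosphorylated piRNA guide) with or without 500 nM EmGtsf1 at 33 °C for 1 min to 16 h. Uncleaved targets were sequenced and the pooled three trials fitted to a burst-and-steady-state model to give the pre-steady-state cleavage rate (min^-1). Sequence is the target site only. Fits with R² ≤ 0 are excluded.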
In the case of GGAGUGGAUACUAUACAACCUAACUACCUCA, the “pre-steady-state target cleavage rate” value is reported as 0.00456 ± 0.0023.
For GGAGUGGAUACUUUACAAGCUACUACCUCA, the “pre-steady-state target cleavage rate” value was 0.00397 ± 0.0024.
In the case of GGAGACCUAACUAAACAACCUACUACCUCA, the “pre-steady-state target cleavage rate” value is reported as 0.00631 ± 0.0031.
For GGAGACGAUACUAUACAACCUACAUACCUCA, the “pre-steady-state target cleavage rate” value was 0.00413 ± 0.0021.
For GGAGACCAUACUAUACAAGGUACUACCUCA, the “pre-steady-state target cleavage rate” value was 0.00335 ± 0.0029.
GGAGUGGAUACUAUACAACCAACUACCACA was tested, and the “pre-steady-state target cleavage rate” value was 0.00391 ± 0.0018.
With GGAGACCAAACUAUACAACCUACUACGUCA the “pre-steady-state target cleavage rate” value was 0.00503 ± 0.0027.
For GGAGACCAUCACUAUACAACCUACUACCUCA, the “pre-steady-state target cleavage rate” value was 0.0254 ± 0.012.
With GGAGACGAUACUAUACAACCUACUACCUGCA the “pre-steady-state target cleavage rate” value was 0.00933 ± 0.0034.
With GGAGUGGAUACUAUACAACCUACUACGAGA the “pre-steady-state target cleavage rate” value was 0.00447 ± 0.0022.
GGAGACCAUACUAUUCAACGUACUACCUCA was tested, and the “pre-steady-state target cleavage rate” value was 0.00247 ± 0.0019.
For GGAGACCAUACUAUACAGACCUACUACCUCA, the “pre-steady-state target cleavage rate” value was 0.0137 ± 0.0061.
With GGAGUGGAUACUAUGACAACCUACUACCUCA the “pre-steady-state target cleavage rate” value was 0.0114 ± 0.0053.
For GGAGACGAUACUUUACAACCUACUACGUCA, the “pre-steady-state target cleavage rate” value was 0.00279 ± 0.0019.
With GGAGAGGAUACUAUACAACGUACUACGUCA the “pre-steady-state target cleavage rate” value was 0.00349 ± 0.0018.
With GGAGAGGAUAGUUUACAACCUACUACCUCA the “pre-steady-state target cleavage rate” value was 0.0061 ± 0.0039.
In the case of GGAGACCAUAGUAUACAACCUACUACCUCA, the “pre-steady-state target cleavage rate” value is reported as 0.022 ± 0.0084.
With GGAGACCAAACUAUACAACCUACUACCUGA the “pre-steady-state target cleavage rate” value was 0.00429 ± 0.0028.
For GGAGUGGAUACUAUACAACCAUACUACCUCA, the “pre-steady-state target cleavage rate” value was 0.00742 ± 0.0033.
GGAGACCAUACUUUACAACCUAGUACCUCA was tested, and the “pre-steady-state target cleavage rate” value was 0.00535 ± 0.0043.
For GGAGACGUUACUAUACAACCUACUACCUCA, the “pre-steady-state target cleavage rate” value was 0.0209 ± 0.0092.
For GGAGACCACUACUAUACAACCUACUACCUCA, the “pre-steady-state target cleavage rate” value was 0.0313 ± 0.014.
GGAGACCAUACUAUUCAACCUACUAGCUCA was tested, and the “pre-steady-state target cleavage rate” value was 0.00459 ± 0.0044.
For “GGAGAGGAUACUAUACAACCUACUACCUCC [g2:g25:cont:t1C]”, the “pre-steady-state target cleavage rate” value was 0.12 ± 0.046.
GGAGACCAUACUAUACUACCUACUACCUGA was tested, and the “pre-steady-state target cleavage rate” value was 0.00271 ± 0.0014.
For GGAGUGGAUACUUUACUACCUACUACCUCA, the “pre-steady-state target cleavage rate” value was 0.00437 ± 0.0036.
With GGAGUGGAUACUUUACAUCCUACUACCUCA the “pre-steady-state target cleavage rate” value was 0.0043 ± 0.0029.
For GGAGACGAACUAUACAACCUACUACCUCA, the “pre-steady-state target cleavage rate” value was 0.0112 ± 0.0057.
For GGAGACCUAACUAUACAACCUACUACCUAA, the “pre-steady-state target cleavage rate” value was 0.0641 ± 0.025.
With GGAGUUGGAUACUAUACAACCUACUACCUCA the “pre-steady-state target cleavage rate” value was 0.197 ± 0.056.
In the case of GGAGACCAUACUAUACAACCUACUACGACA, the “pre-steady-state target cleavage rate” value is reported as 0.00532 ± 0.0028.
GGAGACCAUUGAAUACAACCUACUACCUCA was tested, and the “pre-steady-state target cleavage rate” value was 0.00581 ± 0.0033.
With GGAGAGGAUACUAAACAACCUACUAGCUCA the “pre-steady-state target cleavage rate” value was 0.00242 ± 0.0017.
For GGAGACCAUACUAUACAACCUACUACCUCCA, the “pre-steady-state target cleavage rate” value was 0.0119 ± 0.0039.
For GGAGUGGAUACUAUACAUCCUAGUACCUCA, the “pre-steady-state target cleavage rate” value was 0.00411 ± 0.0015.
GGAGACCUAUCUAUACAACCUCCUACCUCA was tested, and the “pre-steady-state target cleavage rate” value was 0.00509 ± 0.0028.
With GGAGUGGAUUCUAUACAACGUACUACCUCA the “pre-steady-state target cleavage rate” value was 0.00313 ± 0.0019.
For GGAGACGUAUACUAUACAACCUACUACCUCA, the “pre-steady-state target cleavage rate” value was 0.0356 ± 0.013.
In the case of GGAGUGGAUACUAUACAACCUAUACCUCA, the “pre-steady-state target cleavage rate” value is reported as 0.00334 ± 0.0019.
In the case of GGAGACCAUACUGUACAACCUACUACCUCA, the “pre-steady-state target cleavage rate” value is reported as 0.0144 ± 0.0056.
